The record followed here is PubChem BioAssay (EPA / NIEHS).

The source made the active and inactive calls. Rule for the calls: active = hit-call score of the fitted dose curve at least 0.9, where 1 is the maximum; inactive = score below 0.9.

Read-out in the experiment: cysteine-aspartic acid protease (CASP8), CASP8 (gene 841)
Briefly: LTEA_HepaRG_CASP8: Life Technologies and Expression Analysis (LTEA) Assay for cysteine-aspartic acid protease (CASP8) using HepaRG (AID 2283480). The conditions noted are these: mRNA level, 48 h; actives raise or lower the signal. The procedure: LTEA_HepaRG is a cell based, multiplexed-readout assay that uses HepaRG, a human liver cell line, with measurements taken at 48 hours after chemical dosing on a 96-well plate.LTEA_HepaRG_CASP8 is one of 102 assay component(s) measured in the LTEA HepaRG cell culture assay. It is a marker of Cell proliferation, survival, death.Data from the assay component LTEA_HepaRG_CASP8 was analyzed into 1 endpoint. This assay endpoint, LTEA_HepaRG_CASP8, was analyzed with bidirectional fitting relative to DMSO as the negative control and baseline of activity. Using a type of inducible reporter, measures of mRNA induction for gain or loss-of-signal activity can be used to understand regulation of transcription factor activity. To generalize the intended target to other relatable targets, this assay endpoint is annotated to the protease intended target family, where the subfamily is cysteine protease.
A total of 1060 chemcials from the ToxCast library were tested in eight-point concentration-response experiments. Cell culture and cytotoxicity assays were conducted at Thermo Fisher Scientific's Custom Services facility (Madison, WI). A single lot of human HepaRG cells (Thermo Fisher Scientific, Frederick, MD) was used for the cell culture experiments. 96-well format collagen type I coated plates of human HepaRG cells were prepared using established methods. Briefly, cryopreserved HepaRG cells were thawed, plated at a density of approximately 100,000 cells/well in HepaRG Thaw, Plate, and General Purpose media (HPRG770, Thermo Fisher Scientific), and incubated for 48 hours. 0.5% DMSO was selected as vehicle control to balance the requisite need of DMSO in HepaRG cultures to maintain differentiation (for example, baseline metabolism, proportions of hepatocytes vs. cholangiocytes), while enabling further hepatic receptor pathway activation (for example, PXR and CAR) in response to chemical exposure. 48 hours after plating, the culture medium was replaced with HepaRG Serum-Free Incudtion Media. Cells were exposed to each test chemical in duplicate and maintained in CO2 incubators for another 48 hours. Chemical plates were thawed to room temperature and 200x concentrations of treatment groups were prepared. 8-point conentration-reponse curves were made with the highest exposure at 100 uM, followed by half-log dilutions, all in 0.5% DMSO. Each test plate contained variouse controls, induction positive controls (1mM phenobarbital), cytotoxicity positive controls ([…] aflatoxin B1), vehicle controls (0.5% DMSO), and total lysis controls (0.5% DMSO). Cell morphology images were taken using an Essen IncuCyte FLR automated microscope, with six 96-well plates imaged in about 24 minutes. Images were captured and exported and JPEG files. Spent culture media was transfered to black-well plates for the LDH assay, and remaining media was sorted at -80 C for later use. Cells were treated with RLT buffer and frozen until shipped for gene expression analysis. Total RNA was isolated from the cell suspension in 75 uL of Buffer RLT (Qiagen, Germantown, MD 20874) by Quintiles/Expression Analysis (Durham, NC) using a custom isolation procedure. Total RNA from each plate well was transferred to a preamplification plate. Fluidigm's 96.96 Dynamic ArrayTM (Fluidigm, Amsterdam, the Netherlands) technology was used for gene expression analyses by quantitative reverse transcription polymerase chain reaction (qRT-PCR, performed by Quintiles/Expression Analysis, Durham, NC)89. Standard TaqManTM Assays (Applied Biosystems/ThermoFisher Scientific, Foster City, CA) were used to assess the expression of 93 genes selected based on their selectivity and sensitivity to important hepatic receptors known to be modulated by environmental chemicals; importance in human hepatocyte functionality; and hepatotoxicity. […]
Take `CO[C@H]1/C=C/O[C@@]2(C)Oc3c(C)c(O)c4c(O)c(c(/C=N/N5CCN(C)CC5)c(O)c4c3C2=O)NC(=O)/C(C)=C\C=C\[C@H](C)[C@H](O)[C@@H](C)[C@@H](O)[C@@H](C)[C@H](OC(C)=O)[C@@H]1C`: the compound was called inactive.
For the compound `OCCO`, the compound was called inactive.
Same read-out and setting: then `O=C(O)Cn1c(=O)n(Cc2ccc(Br)cc2F)c(=O)c2ccc(Cl)cc21`, with “inactive”; and `O=C1CCC(C2CCCCC2)CC1`, with “inactive”.
Take `CCN(CC)C(=O)c1cc(S(=O)(=O)Cc2ccccc2)c(N2CCC(c3ccccc3)CC2)cc1N(CC)CCN(C)C`: the concentration at half-maximal activity (AC50) is 30.8 µM (active).
Consider `C[C@]12CC[C@@H]3c4ccc(O)cc4CC[C@H]3[C@@H]1CC[C@H]2O`, for which the compound was called inactive.
For the compound `Cc1cc(F)ccc1-c1cc(N2CC[C@@H](O)[C@H]2CO)ncc1N(C)C(=O)C(C)(C)c1cc(C(F)(F)F)cc(C(F)(F)F)c1`, the call was inactive.
Still for that read-out and setting: for `CCCOC(=O)c1cc(O)c(O)c(O)c1` the value was “inactive”; for `CCOC(=O)O[C@H](C)OC(=O)c1ccc2c(c1)cc(C(=O)NC1CCN(C(C)C)CC1)n2Cc1cc(-c2ccc(Cl)s2)on1`, “inactive”.
In the case of `CCCC(=O)OCCC(C)C`, the compound was classed as inactive.
For the compound `c1ccc2n[nH]nc2c1`, the call was inactive.
For the compound `O=C1O[C@H]([C@@H](O)CO)C(O)=C1O`, the compound was classed as inactive.
Turning to `CCN(Cc1cccnc1)C(=O)c1cccc(Cl)c1[C@]1(C)C(=O)N(Cc2ccc(OC)cc2OC)c2ccc(Cl)cc21`, the half-maximal activity concentration (AC50) is 12.5 µM (active).
Same read-out and setting: then `CC(=O)N1CCN(c2ccc(OC[C@H]3CO[C@](Cn4ccnc4)(c4ccc(Cl)cc4Cl)O3)cc2)CC1`, with 82.8 µM (active).
For the compound `O=C(O)c1ccccc1C(=O)OCc1ccccc1`, the compound was classed as inactive.
Same read-out and setting: for `CN(C)C(=O)C1(N2CCCCC2)CCN(CC[C@@]2(c3ccc(Cl)c(Cl)c3)CN(C(=O)c3ccccc3)CCO2)CC1` the value was “inactive”.
In the case of `O=C(O)Cc1cc(I)c(Oc2ccc(O)c(I)c2)c(I)c1`, the call was inactive.
On to `O=CCCCC=O`, for which the compound was classed as inactive.
On to `CCCCCCCCCCCCO`, for which the call was inactive.
For `O=C=NCCCCCCN=C=O`, the call was inactive.
As for `CC/C(=C(/CC)c1ccc(O)cc1)c1ccc(O)cc1`, the AC50 is 93.2 µM (active).
As for `CCCCCc1ccc(N)cc1`, the compound was called inactive.
For `CCCCCCCCN(C)CCCCCCCC`, the result was inactive.
For `Clc1cc(Cl)c2c(c1)N=C1CCCCCN1C2`, the result was inactive.
On the same count and under the same terms, then `CCN(Cc1cccc(S(=O)(=O)O)c1)c1ccc(C(=C2C=CC(=[N+](CC)Cc3cccc(S(=O)(=O)O)c3)C=C2)c2ccccc2S(=O)(=O)[O-])cc1`, with “inactive”; and `CCCCOC(=O)c1ccc(O)cc1`, with “inactive”.
Turning to `O=c1ccc2ccccc2o1`, the result was inactive.
On to `CCCCOC(=O)CC(CC(=O)OCCCC)(OC(C)=O)C(=O)OCCCC`, for which the call was inactive.
For `COc1cc(C(=O)NC2CCN(C)CC2)ccc1Nc1ncc2c(n1)N(C1CCCC1)CC(F)(F)C(=O)N2C`, the AC50 was 16.2 µM (active).
Same read-out and setting: for `CN1C(=O)N(c2ccccc2Br)Cc2cnc(Nc3ccc4c(c3)OCC(CO)O4)nc21` (stereo not given) the value was 85.8 µM (active).
With `Cc1ncc(CO)c(CO)c1O`, the outcome was inactive.
On to `CC(C)(c1cc(Br)c(O)c(Br)c1)c1cc(Br)c(O)c(Br)c1`, for which the compound was called inactive.
As for `Oc1ccc2ccccc2c1`, the compound was called inactive.
Turning to `COc1ccc2cc(S(=O)(=O)N[C@H](CC(=O)N[C@H](Cc3ccc(CN4[C@H](C)CCC[C@@H]4C)cc3)C(=O)N(C)C(C)C)c3ccc4c(c3)OCO4)ccc2c1`, the half-maximal activity concentration (AC50) is 25.1 µM (active).
Regarding `CC(C)(C)c1cc(/C=C2\SC(N)=NC2=O)cc(C(C)(C)C)c1O`, the AC50 was 27.8 µM (active).
Take `C[C@]12CC[C@@H]3c4ccc(O)cc4CC[C@H]3[C@@H]1CCC2=O`: the compound was classed as inactive.
Still for that read-out and setting: for `c1ccc2ccccc2c1` the value was “inactive”.
Still for that read-out and setting: then `Cc1oc2c(NC(=O)c3c(Cl)cccc3Cl)cccc2c1C(C)(C)O`, with “inactive”; and `CCCCCCCC[Si](OCC)(OCC)OCC`, with “inactive”.
With `OC12N=C(c3ccccc3)SC1Cc1cc(Cl)ccc12` (stereo not given), the compound was classed as inactive.
